Source: PubChem BioAssay AID1211 (NMMLSC, 2008)
Activity calls are given as the source filed them. The rule behind the calls is not given here.

Molecular target: Estrogen receptor (Homo sapiens) (UniProt P03372)
Experiment: ERalpha ligand binders by competition, primary screen, cell-based, Cos7 ERalpha-GFP, flow cytometry (AID 1211);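 note: 0% = DMSO vehicle wells and 100% = no E2-Alexa633 signal left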
Settings: fluorescent ligand competition, stronger effect = higher value

Estrogen receptor (Homo sapiens), sequence (P03372 whole entry, looked up): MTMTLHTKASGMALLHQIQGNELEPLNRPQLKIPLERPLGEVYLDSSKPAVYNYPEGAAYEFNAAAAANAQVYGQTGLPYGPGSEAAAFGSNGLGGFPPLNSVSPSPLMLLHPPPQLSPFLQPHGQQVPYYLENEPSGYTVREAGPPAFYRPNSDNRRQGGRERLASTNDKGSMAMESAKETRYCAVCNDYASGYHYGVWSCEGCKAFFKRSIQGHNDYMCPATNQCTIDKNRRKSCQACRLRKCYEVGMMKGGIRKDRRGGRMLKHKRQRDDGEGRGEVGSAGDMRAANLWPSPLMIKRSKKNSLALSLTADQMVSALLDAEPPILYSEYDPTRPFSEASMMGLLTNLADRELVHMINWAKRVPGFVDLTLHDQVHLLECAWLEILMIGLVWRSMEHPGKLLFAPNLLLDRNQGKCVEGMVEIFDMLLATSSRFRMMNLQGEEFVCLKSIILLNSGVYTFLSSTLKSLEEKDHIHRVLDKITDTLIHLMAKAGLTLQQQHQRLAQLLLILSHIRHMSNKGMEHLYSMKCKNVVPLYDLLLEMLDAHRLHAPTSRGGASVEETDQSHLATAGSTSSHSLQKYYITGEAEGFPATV

O=C1N/C(=C\c2ccc(O)cc2)C(=O)c2ccccc21
inhibition of ligand binding (at 10 µM): 30% (inactive) | inhibition of ligand binding (binding inhibition, at 0.1 µM): 14%

CSc1nc2c(c(=O)[nH]1)C(c1cccs1)C1=C(CCCC1=O)N2 (stereo not given)
inhibition of ligand binding (at 10 µM): 28% (inactive) | inhibition of ligand binding (binding inhibition, at 0.1 µM): 30%

Nc1ccc(N2CCN(C(=O)c3ccco3)CC2)cc1
inhibition of ligand binding (at 10 µM): 28% (inactive) | inhibition of ligand binding (binding inhibition, at 0.1 µM): 33%

COc1cc(OC)cc(C(=O)NC2CCN(C(=O)N3c4ccccc4Sc4ccccc43)CC2)c1
inhibition of ligand binding (at 10 µM): 6% (inactive) | inhibition of ligand binding (binding inhibition, at 0.1 µM): 22%

CC(=O)N1c2ccc(Cl)cc2C2C=CCC2C1c1cccc2ccccc12 (stereo not given)
inhibition of ligand binding (at 10 µM): 0% (inactive) | inhibition of ligand binding (binding inhibition, at 0.1 µM): 13%

O=c1nc2s/c(=C\c3ccco3)c(=O)n2nc1Cc1ccc(F)cc1
inhibition of ligand binding (at 10 µM): 32% (inactive) | inhibition of ligand binding (binding inhibition, at 0.1 µM): 61%

Cc1ccc(Oc2cc(N3CCOCC3)nc(-c3ccccc3)n2)cc1
inhibition of ligand binding (at 10 µM): 13% (active) | inhibition of ligand binding (binding inhibition, at 0.1 µM): 66%

CCCc1nc2sc3ccccc3c(=O)c2c(=O)n1Cc1ccco1
inhibition of ligand binding (at 10 µM): 42% (inactive) | inhibition of ligand binding (binding inhibition, at 0.1 µM): 1%

Nc1c(Cl)cc(Cl)cc1C(=O)OCC(=O)NC1CC1
inhibition of ligand binding (at 10 µM): 52% (inactive) | inhibition of ligand binding (binding inhibition, at 0.1 µM): 13%

Nc1cc2sc(-c3ccc(C(=O)O)cc3)nc2cc1Cl
inhibition of ligand binding (at 10 µM): 24% (inactive) | inhibition of ligand binding (binding inhibition, at 0.1 µM): 49%

O=C(Cc1coc2cc3c(cc12)CCC3)OCc1cc(=O)n2c(n1)sc1ccccc12
inhibition of ligand binding (at 10 µM): 31% (inactive) | inhibition of ligand binding (binding inhibition, at 0.1 µM): 9%

O=C(Cn1nnc(-c2ccc3c(c2)OCO3)n1)NCc1ccco1
inhibition of ligand binding (at 10 µM): 38% (inactive) | inhibition of ligand binding (binding inhibition, at 0.1 µM): 62%

O=C1CC(=O)N2N=C(c3ccc([N+](=O)[O-])cc3)SC2=N1
inhibition of ligand binding (at 10 µM): 38% (inactive) | inhibition of ligand binding (binding inhibition, at 0.1 µM): 8%

Cc1cccn2c(=O)c3cc(C(=O)O)n(C)c3nc12
inhibition of ligand binding (at 10 µM): 33% (inactive) | inhibition of ligand binding (binding inhibition, at 0.1 µM): 17%

Oc1ccc(C2=Nn3c(nnc3-c3ccco3)SC2)cc1O
inhibition of ligand binding (at 10 µM): 32% (inactive) | inhibition of ligand binding (binding inhibition, at 0.1 µM): 27%
